Experimental data published in PubChem BioAssay (NCATS).
Records with an inconclusive call do not appear. The source made the active and inactive calls. Unless noted, calls come from the whole dose curve; as a rule, active = well fitted curve in the direction sought with a large enough effect; inconclusive = small, poorly fitted or top-dose-only effect, or another doubt; inactive = no such curve, though single readings can be large; an effect the other way counts as inactive or inconclusive.

Assays:
[1] = qHTS Assay for Identification of Small Molecule Agonists for Hypoxia Response Element Signaling Pathway (AID 914; active = well fitted activation curve with a large enough effect in the signal ratio, with a control signal flat, not every such curve was filed as active; the % refers to the signal ratio; note: % of control where 0% means no effect); details: ME-180 (cervical carcinoma) HRE-bla reporter, beta-lactamase ratio, CoCl2, 17 h; activation: active compounds read high
Summary of the method: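 qHTS titration; ME-180 HRE-bla cells; EC50 CoCl2 co-treatment, 17 h at 37 degrees Celsius; CCF4 dye, ex 405nm, em 460nm and 530nm; %Activity from ratio; AC50.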

[2] = Counterscreen for APE1 Inhibitors: Fluorescent Dye Displacement Validation Assay (AID 1707); details: fluorescent dye displacement from DNA; series mostly up to 57.1 µM;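 note: plate controls were ThO with dsDNA and no compound for no effect and ThO without dsDNA for full effect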
Summary of the method: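 Compounds are scored by their ability to displace Thiazole Orange (250 nM) from a 50 nM TAMRA-tagged duplex bearing a tetrahydrofuran abasic site. Buffer is 50 mM Tris-HCl pH7.5, 50mM NaCl, 2 mM MgCl2, 0.01% Tween-20.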

[3] = target: Transient receptor potential cation channel subfamily V member 1 (Homo sapiens) (UniProt Q8NER1); assay: HTS Assay for Compounds that Act as Enhancers of the Vanilloid Receptor 1 (AID 488979); details: TRPV1-expressing cells, enhancer of channel activity; series mostly up to 41.7 µM; note: 0% is about no effect
Summary of the method: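 TRPV1 cells loaded with Fluo-8 calcium dye; compound added and Ca2+ signal (ex 480/em 520 nm) followed 3 min, then capsaicin at EC20 added and read 2 more min to detect enhancement.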

[4] = target: Rap guanine nucleotide exchange factor 3 (Homo sapiens) (UniProt O95398); assay: Counterscreen qHTS for antagonist of cAMP-regulated guanine nucleotide exchange factor 3 (EPAC1) (AID 1645888); details: Rap1B-BODIPY-GDP nucleotide exchange, fluorescence; series mostly up to 154 µM;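 note: fluorescence loss as bound BODIPY-GDP is released from Rap1B; % of control where 0% means no effect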
Summary of the method: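 Rap1B–BODIPY-GDP (250 nM) with 50 uM GDP; compounds pin-transferred to 9.74 nM–152 uM final (activator) or from 7.32 nM upwards (inhibitor). Fluorescence Ex/Em 480/540 nm read at 5 and 30 min, then after adding cAMP or buffer, at room temperature.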

[5] = Viability counterscreen for antagonist of constitutive androstane receptor (CAR) against the NCATS DSHEA and TCM libraries (AID 1794837); details: CAR reporter cell line viability counterscreen, qHTS; series mostly up to 40 µM;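 note: compound exposure lasted 24 h before viability reading; 0% is about no effect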
Summary of the method: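 HepG2-CYP2B6-hCAR cells, 2,500/well, were exposed 24 hr at 37C to substances together with 48 uM CITCO (final). Viability was read as CellTiter-Fluor fluorescence (Ex/Em 405/540 nm) after 1 hr.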

[6] = target: Nuclear receptor subfamily 1 group I member 3 (Homo sapiens) (UniProt Q14994); assay: Primary qHTS for agonist of constitutive androstane receptor (CAR) against the NCATS DSHEA and TCM libraries (AID 1794839); details: CAR agonist reporter cells, qHTS luminescence; Potency: CAR antagonist co-added at 0.75 µM unless noted; series mostly up to 40 µM;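 note: HepG2 cells expressing human CAR with a CYP2B6 reporter plus PK11195 antagonist; 0% is about no effect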
Summary of the method: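 HepG2-CYP2B6-hCAR cells, 2,500/well, attached 5 h, then dosed with 0.75 µM PK11195 (final) for 24 h at 37 °C. Luciferase luminescence read (ONE-Glo); CellTiter-Fluor viability (Ex/Em 405/540 nm) in same wells; CITCO positive control.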

[7] = HepG2 viability counterscreen (readout 2: ATP content) against the NCATS DSHEA and TCM libraries (AID 1794840); details: ATP content luminescence; series mostly up to 27.3 µM; note: 0% is about no effect
Summary of the method: (§1)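 HepG2 cells, 1,000/well, attached ~4 h, then exposed ~24 h at 37C to substances. Protease activity read by fluorescence of 25 uM GF-AFC (Ex/Em 380/510 nm) after 30 min; ATP then by CellTiter-Glo luminescence.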

[8] = HepG2 viability counterscreen (readout 1: protease activity) against the NCATS DSHEA and TCM libraries (AID 1794841); details: qHTS concentration series; series mostly up to 27.3 µM;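 note: cells exposed to compounds for about 24 h before the protease read; 0% is about no effect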
Summary of the method: as §1

[9] = target: Cytochrome P450 3A4 (Homo sapiens) (UniProt P08684); assay: qHTS for inhibitors of CYP3A4 against the NCATS DSHEA and TCM libraries (AID 1919971); details: recombinant CYP3A4 enzyme activity, luminescence qHTS; series mostly up to 34.1 µM;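 note: % is set by controls: 0 for no effect and ±100 for the full control effect; inhibition lowers luminescence from luciferin made by CYP3A4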
Summary of the method: (§2)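 Luminescent P450-Glo format: compounds preincubated 15 min with enzyme and luciferin substrate, reaction run 30-45 min after NADPH regeneration solution. Intraplate controls: ketoconazole for CYP3A4 and CYP2C19, sulfaphenazole for CYP2C9.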

[10] = target: Cytochrome P450 2D6 (Homo sapiens) (UniProt P10635); assay: qHTS for inhibitors of CYP2D6 against the NCATS DSHEA and TCM libraries (AID 1919972); details: CYP2D6 enzymatic inhibition, luminescence qHTS; series mostly up to 34.1 µM; note: potency is the fitted concentration of half-maximal effect; for activity change, negative = inhibition: % is set by controls: 0 for no effect and ±100 for the full control effect
Summary of the method: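 Luminescent P450-Glo read-out of CYP2D6 turnover of a luciferin substrate after NADPH-driven reaction of 30-45 min at room temperature. Compounds were first preincubated 15 min with enzyme at titrated concentrations; quinidine was the intraplate control.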

[11] = target: Cytochrome P450 2C9 (Homo sapiens) (UniProt P11712); assay: qHTS for inhibitors of CYP2C9 against the NCATS DSHEA and TCM libraries (AID 1919973); details: recombinant CYP2C9 enzyme activity, luminescence; series mostly up to 34.1 µM; note: potency is the fitted concentration of half-maximal effect;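 for activity change, negative = inhibition: luminogenic pro-luciferin CYP2C9 substrate turned into luciferin with NADPH regeneration; % is set by controls: 0 for no effect and ±100 for the full control effect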
Summary of the method: as §2

[12] = KB-3-1 P-gp reporter qHTS against the NCATS DSHEA and TCM libraries (AID 1919975); details: KB-3-1 parental cells, CellTiter-Glo luminescence viability, 72 h; series mostly up to 26.1 µM; note: 0% is about no effect
Summary of the method: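 Parental KB-3-1 cells, 500 cells/well, in DMEM with 10% FBS, exposed 72 h at 37 C to compounds in concentration-response. Viability read by CellTiter-Glo luminescence after 30 min at room temperature.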

[13] = target: Cytochrome P450 1A2 (Homo sapiens) (UniProt P05177); assay: qHTS for inhibitors of CYPIA2 against the NCATS DSHEA and TCM libraries (AID 1919976); details: recombinant CYP1A2 enzyme activity, luminescence; series mostly up to 37 µM; note: potency is the fitted concentration of half-maximal effect
Summary of the method: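 Human CYP1A2 with pro-luciferin substrate (typically 100 mM KPO4), 15 min preincubation with compound, then 1x NADPH regeneration for 30-45 min at room temperature in the dark. Luciferin quantified by luciferase luminescence; furafylline intraplate control.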

[14] = KB-8-5-11 P-gp reporter qHTS against the NCATS DSHEA and TCM libraries (AID 1919977); details: KB-8-5-11 cells; series mostly up to 26.1 µM; note: 0% is about no effect
Summary of the method: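 P-gp-overexpressing KB-8-5-11 cells were screened in colchicine-free medium at 500 cells/well, as a titration series. Cells were exposed for 72 h at 37C. Viability was read by CellTiter-Glo luminescence after 30 min at room temperature.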

[15] = qHTS Counterscreen for compound interference against the NCATS DSHEA and TCM libraries (AID 1919978); details: firefly luciferase detection reagent interference, luminescence;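 note: compounds preincubated with 1 µM D-luciferin or buffer before detection reagent; % of control where 0% means no effect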
Summary of the method: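 Firefly luciferase detection reagent was added after compounds (19.5 nM–39.8 uM final) had been incubated 15 min at room temperature with 1 uM D-luciferin or with 100 mM phosphate buffer alone. Luminescence was read after 30 min at room temperature.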

[16] = Dual reporter qHTS for agonist of Pregnane X Receptor (hPXR) against the NCATS DSHEA and TCM libraries: Fluorescence readout (AID 1920058); details: PXR dual reporter cells; series mostly up to 40 µM; note: 0% is about no effect
Summary of the method: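 hPXR-Luc HepG2 cells, 2000/well in charcoal-stripped serum, attached 5 h, dosed for ~24 h at 37 °C. Fluorescence read is CellTiter-Fluor viability (Ex/Em 405/540 nm); rifampicin positive, tetraoctyl ammonium bromide (92 µM) cytotoxicity controls.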

[17] = target: Nuclear receptor subfamily 1 group I member 2 (Homo sapiens) (UniProt O75469); assay: Dual reporter qHTS for antagonist of Pregnane X Receptor (hPXR) against the NCATS DSHEA and TCM libraries: Luminescence Readout (AID 1920060); details: hPXR dual reporter cells, luciferase luminescence, antagonist mode; series mostly up to 40 µM;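 note: HepG2 cells carrying hPXR luciferase reporter stimulated with rifampicin at 2 µM; 0% is about no effect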
Summary of the method: (§3)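 In antagonist mode, 2 uM rifampicin was added to hPXR-Luc HepG2 cells alongside test substances, incubated 24 h at 37 C; luminescence gave reporter activity, and CellTiter-Fluor fluorescence (405/540 nm) gave viability.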

[18] = Dual reporter qHTS for antagonist of Pregnane X Receptor (hPXR) against the NCATS DSHEA and TCM libraries: Fluorescence Readout (AID 1920061); details: PXR dual reporter cells, antagonist mode; series mostly up to 40 µM; note: 0% is about no effect
Summary of the method: as §3

[19] = target: Nuclear receptor subfamily 1 group I member 3 (Homo sapiens) (UniProt Q14994); assay: Primary qHTS for antagonist of constitutive androstane receptor (CAR) against the NCATS DSHEA and TCM libraries (AID 1794836); details: CAR reporter cell assay, antagonist mode, luciferase; series mostly up to 40 µM;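 note: HepG2 cells stably expressing hCAR with CYP2B6 luciferase reporter stimulated by CITCO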
Summary of the method: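 HepG2-CYP2B6-hCAR cells, attached 5 h, given compounds plus CITCO agonist […], incubated 24 h at 37 C. Luciferase luminescence read, multiplexed with CellTiter-Fluor viability (Ex/Em 405/540 nm).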

[20] = target: Androgen receptor (Homo sapiens) (UniProt P10275); assay: qHTS assay for small molecule antagonists of androgen receptor signaling (AID 588516; active = well fitted curve in the direction sought with a large enough effect in the signal ratio, with a control signal flat, not every such curve was filed as active; the % refers to the signal ratio; note: potency is the fitted concentration of half-maximal effect; for activity change, negative = inhibition: % is set by controls: 0 for no effect and ±100 for the full control effect); details: AR-UAS-bla HEK293, beta-lactamase ratio, antagonist mode, 16 h; series mostly up to 76.8 µM
Summary of the method: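 AR-UAS-bla GripTite HEK 293 cells (2000/well) treated with compound titrations plus 10 nM R1881 for 16 h at 37C. Beta-lactamase read by CCF4 FRET (460/530 nm); IC50 from Hill fits, normalized to R1881 and DMSO control wells.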

Chain of Cytochrome P450 2C9 (Homo sapiens) (P11712 whole entry, looked up): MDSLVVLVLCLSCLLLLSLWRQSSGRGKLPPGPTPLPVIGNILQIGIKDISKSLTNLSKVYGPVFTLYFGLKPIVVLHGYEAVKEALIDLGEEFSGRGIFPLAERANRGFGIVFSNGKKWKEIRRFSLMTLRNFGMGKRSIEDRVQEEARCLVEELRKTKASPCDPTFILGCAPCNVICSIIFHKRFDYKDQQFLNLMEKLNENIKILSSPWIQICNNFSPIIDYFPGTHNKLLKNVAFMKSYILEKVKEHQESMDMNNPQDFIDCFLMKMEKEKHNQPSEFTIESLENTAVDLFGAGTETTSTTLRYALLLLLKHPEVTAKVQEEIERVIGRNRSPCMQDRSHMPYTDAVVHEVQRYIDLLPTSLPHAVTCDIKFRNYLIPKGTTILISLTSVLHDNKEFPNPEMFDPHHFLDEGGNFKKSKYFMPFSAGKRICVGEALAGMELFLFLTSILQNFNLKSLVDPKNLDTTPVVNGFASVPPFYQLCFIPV
Chain of Nuclear receptor subfamily 1 group I member 2 (Homo sapiens) (O75469 whole entry, looked up): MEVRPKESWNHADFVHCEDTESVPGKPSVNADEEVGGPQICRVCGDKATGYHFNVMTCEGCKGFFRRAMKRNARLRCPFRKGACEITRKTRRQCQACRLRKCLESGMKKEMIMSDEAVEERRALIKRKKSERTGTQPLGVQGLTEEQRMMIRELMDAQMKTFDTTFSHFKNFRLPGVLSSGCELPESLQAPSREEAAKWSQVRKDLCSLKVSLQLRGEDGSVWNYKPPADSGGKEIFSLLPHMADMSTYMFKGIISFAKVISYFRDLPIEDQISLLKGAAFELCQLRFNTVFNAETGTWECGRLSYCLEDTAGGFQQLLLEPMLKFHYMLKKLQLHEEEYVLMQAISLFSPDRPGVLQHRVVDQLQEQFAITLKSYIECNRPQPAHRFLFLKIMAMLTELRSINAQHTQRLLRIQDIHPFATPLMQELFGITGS
Chain of Nuclear receptor subfamily 1 group I member 3 (Homo sapiens) (Q14994 whole entry, looked up): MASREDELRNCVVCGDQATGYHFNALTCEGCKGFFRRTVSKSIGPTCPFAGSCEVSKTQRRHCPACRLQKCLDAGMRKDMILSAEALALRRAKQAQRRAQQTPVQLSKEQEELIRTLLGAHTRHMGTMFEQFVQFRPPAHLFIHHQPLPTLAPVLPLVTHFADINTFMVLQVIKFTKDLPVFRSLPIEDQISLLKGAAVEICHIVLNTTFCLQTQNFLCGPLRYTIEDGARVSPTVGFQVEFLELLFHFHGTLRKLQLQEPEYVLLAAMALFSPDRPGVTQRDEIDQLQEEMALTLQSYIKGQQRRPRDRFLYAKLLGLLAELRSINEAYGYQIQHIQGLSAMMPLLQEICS
Chain of Cytochrome P450 1A2 (Homo sapiens) (P05177 whole entry, looked up): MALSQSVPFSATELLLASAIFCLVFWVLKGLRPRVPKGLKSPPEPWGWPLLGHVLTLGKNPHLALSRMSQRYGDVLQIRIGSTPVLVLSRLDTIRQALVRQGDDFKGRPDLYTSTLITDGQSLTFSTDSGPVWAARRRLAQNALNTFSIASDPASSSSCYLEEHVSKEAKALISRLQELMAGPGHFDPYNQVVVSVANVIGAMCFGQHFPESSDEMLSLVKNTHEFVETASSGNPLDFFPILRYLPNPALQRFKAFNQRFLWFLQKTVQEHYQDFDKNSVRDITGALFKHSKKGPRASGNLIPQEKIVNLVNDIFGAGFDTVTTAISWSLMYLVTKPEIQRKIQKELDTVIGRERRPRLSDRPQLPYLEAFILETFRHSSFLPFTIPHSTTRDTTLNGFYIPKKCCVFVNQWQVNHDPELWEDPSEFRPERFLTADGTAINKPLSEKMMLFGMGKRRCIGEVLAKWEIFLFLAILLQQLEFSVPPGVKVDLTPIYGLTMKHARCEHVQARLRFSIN
Chain of Cytochrome P450 3A4 (Homo sapiens) (P08684 whole entry, looked up): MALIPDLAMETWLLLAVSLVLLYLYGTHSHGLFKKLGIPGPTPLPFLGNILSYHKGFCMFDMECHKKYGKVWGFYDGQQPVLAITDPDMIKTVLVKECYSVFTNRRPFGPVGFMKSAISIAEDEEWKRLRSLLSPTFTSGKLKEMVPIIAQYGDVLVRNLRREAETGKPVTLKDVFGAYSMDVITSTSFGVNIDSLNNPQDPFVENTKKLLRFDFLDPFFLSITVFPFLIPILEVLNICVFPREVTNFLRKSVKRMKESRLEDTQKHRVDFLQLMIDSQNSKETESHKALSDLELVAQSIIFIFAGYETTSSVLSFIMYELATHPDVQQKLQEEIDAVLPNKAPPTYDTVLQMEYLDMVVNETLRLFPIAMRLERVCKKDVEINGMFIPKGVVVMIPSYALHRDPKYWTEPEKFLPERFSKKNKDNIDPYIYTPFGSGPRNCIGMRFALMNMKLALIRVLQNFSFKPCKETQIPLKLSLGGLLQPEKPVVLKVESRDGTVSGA
Chain of Androgen receptor (Homo sapiens) (P10275 whole entry, looked up): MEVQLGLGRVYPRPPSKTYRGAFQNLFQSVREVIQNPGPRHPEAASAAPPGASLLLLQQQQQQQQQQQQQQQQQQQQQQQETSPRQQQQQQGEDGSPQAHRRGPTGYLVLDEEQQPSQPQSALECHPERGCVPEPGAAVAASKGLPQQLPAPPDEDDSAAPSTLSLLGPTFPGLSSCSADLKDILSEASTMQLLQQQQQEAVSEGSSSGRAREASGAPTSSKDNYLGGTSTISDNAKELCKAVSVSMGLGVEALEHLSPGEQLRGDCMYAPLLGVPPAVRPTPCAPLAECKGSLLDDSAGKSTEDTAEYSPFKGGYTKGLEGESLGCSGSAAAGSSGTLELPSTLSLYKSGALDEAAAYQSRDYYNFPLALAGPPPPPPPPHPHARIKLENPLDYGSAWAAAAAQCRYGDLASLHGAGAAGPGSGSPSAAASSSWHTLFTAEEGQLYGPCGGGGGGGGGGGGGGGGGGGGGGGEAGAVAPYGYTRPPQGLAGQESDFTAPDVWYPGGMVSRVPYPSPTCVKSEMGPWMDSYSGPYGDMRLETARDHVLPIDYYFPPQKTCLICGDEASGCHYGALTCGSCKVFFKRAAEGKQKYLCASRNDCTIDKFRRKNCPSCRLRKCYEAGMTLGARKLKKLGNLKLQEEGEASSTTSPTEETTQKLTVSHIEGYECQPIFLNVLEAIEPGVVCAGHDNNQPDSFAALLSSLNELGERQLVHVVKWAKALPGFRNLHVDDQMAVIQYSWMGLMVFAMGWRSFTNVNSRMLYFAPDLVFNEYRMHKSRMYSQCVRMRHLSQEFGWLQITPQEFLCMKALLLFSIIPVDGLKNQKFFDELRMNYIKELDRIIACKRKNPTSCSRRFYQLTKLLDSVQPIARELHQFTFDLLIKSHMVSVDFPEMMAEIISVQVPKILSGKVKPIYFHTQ
Chain of Rap guanine nucleotide exchange factor 3 (Homo sapiens) (O95398 whole entry, looked up): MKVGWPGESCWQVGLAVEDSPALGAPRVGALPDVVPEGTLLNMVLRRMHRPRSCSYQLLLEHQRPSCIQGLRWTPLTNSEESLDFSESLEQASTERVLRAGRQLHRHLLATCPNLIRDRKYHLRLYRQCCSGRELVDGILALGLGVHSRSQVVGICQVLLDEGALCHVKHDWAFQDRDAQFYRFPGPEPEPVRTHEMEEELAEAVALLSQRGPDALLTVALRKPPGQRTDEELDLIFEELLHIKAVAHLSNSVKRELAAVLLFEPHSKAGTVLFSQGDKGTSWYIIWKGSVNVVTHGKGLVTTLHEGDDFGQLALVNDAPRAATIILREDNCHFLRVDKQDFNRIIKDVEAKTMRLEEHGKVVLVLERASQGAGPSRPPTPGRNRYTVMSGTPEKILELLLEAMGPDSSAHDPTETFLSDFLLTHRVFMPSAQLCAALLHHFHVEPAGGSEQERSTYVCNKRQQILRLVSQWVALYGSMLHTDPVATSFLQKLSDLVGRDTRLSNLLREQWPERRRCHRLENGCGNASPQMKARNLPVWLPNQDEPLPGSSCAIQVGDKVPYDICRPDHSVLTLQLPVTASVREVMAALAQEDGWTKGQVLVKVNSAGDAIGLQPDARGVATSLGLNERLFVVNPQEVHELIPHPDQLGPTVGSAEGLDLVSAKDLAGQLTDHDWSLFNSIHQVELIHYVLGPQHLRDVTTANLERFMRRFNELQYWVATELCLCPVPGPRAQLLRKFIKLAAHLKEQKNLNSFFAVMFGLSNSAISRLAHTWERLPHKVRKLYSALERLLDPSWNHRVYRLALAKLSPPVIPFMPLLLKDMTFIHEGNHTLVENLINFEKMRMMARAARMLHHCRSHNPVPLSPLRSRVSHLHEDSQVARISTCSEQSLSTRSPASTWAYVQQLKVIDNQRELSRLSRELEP
Chain of Transient receptor potential cation channel subfamily V member 1 (Homo sapiens) (Q8NER1 whole entry, looked up): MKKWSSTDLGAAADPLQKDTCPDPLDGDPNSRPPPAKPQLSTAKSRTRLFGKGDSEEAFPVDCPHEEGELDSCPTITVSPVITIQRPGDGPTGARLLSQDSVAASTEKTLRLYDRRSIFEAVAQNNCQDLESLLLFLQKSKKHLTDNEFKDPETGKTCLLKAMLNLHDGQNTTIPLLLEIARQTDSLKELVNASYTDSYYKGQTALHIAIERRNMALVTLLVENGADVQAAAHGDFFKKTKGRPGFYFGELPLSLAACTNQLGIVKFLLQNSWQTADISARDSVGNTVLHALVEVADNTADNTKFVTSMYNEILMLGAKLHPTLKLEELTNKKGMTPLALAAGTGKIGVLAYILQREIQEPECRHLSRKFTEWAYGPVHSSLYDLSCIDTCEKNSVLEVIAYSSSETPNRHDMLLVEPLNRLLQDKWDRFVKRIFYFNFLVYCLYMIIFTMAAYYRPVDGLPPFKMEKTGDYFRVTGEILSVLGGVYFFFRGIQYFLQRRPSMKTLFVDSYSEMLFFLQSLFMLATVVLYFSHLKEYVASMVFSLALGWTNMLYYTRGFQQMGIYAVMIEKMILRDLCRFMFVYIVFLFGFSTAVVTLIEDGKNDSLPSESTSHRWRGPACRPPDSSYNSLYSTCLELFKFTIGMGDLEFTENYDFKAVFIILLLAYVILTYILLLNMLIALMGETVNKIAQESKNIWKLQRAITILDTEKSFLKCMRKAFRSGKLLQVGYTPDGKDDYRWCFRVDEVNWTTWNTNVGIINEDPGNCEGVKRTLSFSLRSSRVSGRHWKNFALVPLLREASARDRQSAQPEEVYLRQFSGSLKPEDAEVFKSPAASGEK

CN1CCCC2(CCN(C(=O)c3ccco3)CC2)C1
inactive: activation [1] -1.89%

C[C@]12CC[C@H](O)CC1=CCC1C2CC[C@]2(C)C(=O)CC[C@@H]12 (some centres undefined)
inactive: outcome [2]

CCCC[N+]1(C)C2CC(OC(=O)C(CO)c3ccccc3)CC1C1OC12 (centres undefined)
inactive: outcome [2]

O=C(OC1CCN(CCCl)CC1)C(c1ccccc1)c1ccccc1
inactive: outcome [3] | activity change, negative = inhibition [4] -43.6% [at 30.8 µM]

CC1=NCCc2c1[nH]c1cc(O)ccc21
inactive: activity change, negative = inhibition [4] 251% [at 30.8 µM]

C=CCc1ccc2c(c1)OCO2
inactive: outcome [5] | Potency [6] | outcome [7] | outcome [8] | Potency [9] | Potency [10] | Potency [11] | outcome [12] | Potency [14] | max response [15] 0.591% | outcome [16] | outcome [17] | outcome [18]
active: Potency [13] 15.8 µM

COc1ccc2c(c1O)-c1c(OC)c(OC)cc3c1[C@H](C2)N(C)CC3
inactive: Potency [19] | outcome [5] | Potency [6] | outcome [7] | outcome [8] | Potency [9] | Potency [11] | outcome [12] | max response [15] 1.18% | outcome [16] | outcome [17] | outcome [18]

O=S1OCC2C(CO1)C1(Cl)C(Cl)=C(Cl)C2(Cl)C1(Cl)Cl (centres undefined)
inactive: Potency [20]

NCC#Cc1ccccc1
inactive: outcome [3]

COc1cc2c(cc1O)CC1c3c(cc(O)c(OC)c3-2)CCN1C (centres undefined)
inactive: Potency [19] | outcome [5] | outcome [7] | outcome [8] | outcome [12] | Potency [14] | max response [15] 0.642% | outcome [16] | outcome [17] | outcome [18]
active: Potency [10] 11.2 µM | Potency [11] 10 µM | Potency [13] 3.98 µM

CCc1cccc(CC)c1N(COC)C(=O)CCl
active: Potency [20] 44.7 µM

CCC[C@@](C)(COC(N)=O)COC(=O)NC(C)C
inactive: activation [1] -3.35%
